These results are taken from PubChem BioAssay.

Assay [1] is described as follows: A549 cell viability effects, profiling panel, calcein-AM fluorescence, 48 h, basal (AID 1162). Conditions: higher = more signal.
Assay [2] can be described thus: adipocyte viability effects, profiling panel, cell-based, 3T3-L1 adipocytes, calcein-AM fluorescence, 48 h, basal (AID 1163). Conditions: 3T3-L1 adipocytes viability, higher = more signal.
The nature of assay [3]: HepG2 cell viability effects, profiling panel, calcein-AM fluorescence, 48 h, basal (AID 1164). As to conditions: higher = more signal.
Assay [4] can be described thus: MM1S cell viability effects, profiling panel, calcein-AM fluorescence, 48 h, basal (AID 1165).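 Also: viability of MM1S multiple myeloma cells under basal unstimulated conditions.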 Conditions: higher = more signal.
Assay [5] in a line: basal RPMI8226 viability, no added stimulus, profiling panel, cell-based, calcein-AM fluorescence, 48 h, PK04 Diversity Set (AID 1166).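 Also: cells grown under basal conditions without added stimulus.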 As to conditions: RPMI8226 myeloma viability, higher = more signal.
A short description of assay [6]: basal HepG2 mitochondrial membrane potential changes, profiling panel, cell-based, JC-1 fluorescence, 24 h, 100 nL compound (AID 1167). As to conditions: higher = more signal.
Assay [7] in a line: basal 3T3-L1 adipocyte mitochondrial potential changes, profiling panel, cell-based, JC-1 fluorescence, 3T3-L1 adipocytes, 24 h, 100 nL compound (AID 1168). As to conditions: JC-1 mitochondrial fluorescence, higher = more signal, called active from +8 up or from −8 down.
The nature of assay [8]: basal RPMI8226 mitochondrial membrane potential changes, profiling panel, cell-based, JC-1 fluorescence, 24 h, 100 nL compound (AID 1169). Conditions: RPMI8226 myeloma, JC-1 mitochondrial potential fluorescence, higher = more signal.
Assay [9] is described as follows: basal MM1S mitochondrial membrane potential changes, profiling panel, cell-based, JC-1 fluorescence, 24 h, 100 nL compound (AID 1170). Conditions: higher = more signal.
The nature of assay [10]: A549 lung cancer cell viability effects, profiling panel, resazurin fluorescence, 24 h, PK04 Diversity Set (AID 1171). As to conditions: higher = more signal, called active from +8 up or from −8 down. In general terms: Alamar Blue is a resazurin reagent that responds to reducing activity.

Calls of active or inactive are those of the source.
Also: test concentration not given here.

As to `CCOC(=O)C[C@H]1[C@H](OC(=O)Cc2ccc3c(c2)OCO3)[C@@H](NC(=O)c2ccc3ccccc3n2)c2cc(OCCCO)ccc2N1C(=O)c1ccc2ccccc2n1`, the z-score in assay [1] was 5.35; in [2], 1.03; in assay [3], 1.83; in assay [4], -1.01; in [5] it was 0.121; in assay [6], 2.81. Moreover, the z-score is 0.413 (inactive) in [7], 0.362 in assay [8], 0.981 in assay [9] and -0.387 (inactive) in assay [10].

On to `O=C(O)[C@@H]1C[C@@H]2C(=O)N3CCC[C@H]3C(=O)N2[C@@H]1c1ccc(O)cc1`, for which the z-score in assay [1] was -0.335; in [2], 1.13; in [3], -0.763; in assay [4], -3.42; in assay [5] it was 0.0242; in assay [6] it was 0.0357. Further, the z-score in assay [7] was -0.184 (inactive); in assay [8] it was -0.704; in assay [9] it was -1.34; in assay [10], -0.609 (inactive).

Take `CCOC(=O)C1=C[C@@H](C(C)(C)C)N(S(=O)(=O)c2ccc(C)cc2)[C@H]1c1cccc2ccccc12`: the z-score is -1.35 in assay [1]; -0.15 in [2]; -1.62 in [3]; -0.205 in assay [4]; -2.97 in assay [5]; 3.37 in [6]. In addition, the z-score is 0.348 (inactive) in assay [7], -0.919 in assay [8], -0.541 in assay [9] and 0.828 (inactive) in [10].

On to `COc1ccc([Si](C)(C)[C@H]2[C@H](CC(=O)N3CCC[C@H]3CO)O[C@@]3(C(=O)N(Cc4ccc(N5CCOC5=O)cc4)c4ccccc43)[C@@H]2C)cc1`, for which the z-score is -0.585 in assay [1]; 0.722 in assay [2]; -0.557 in [3]; -2.27 in assay [4]; -3.98 in assay [5]; 2.41 in [6]. Further, the z-score in [7] is 0.388 (inactive); in assay [8], -1.06; in assay [9], -0.325; in assay [10] it was 0.0083 (inactive).

Take `C[N+](C)(C)CCCCCCNC(=O)[C@@H]1C[C@@H]2C(=O)N3CCC[C@H]3C(=O)N2[C@@H]1c1ccc(O)cc1`: the z-score in [1] is -0.134; in [2], -0.329; in assay [3] it was -0.526; in assay [4] it was -0.403; in assay [5], -0.106; in assay [6] it was -1. In addition, the z-score in assay [7] was -0.362 (inactive); in assay [8], -0.101; in [9], -0.637; in assay [10], 1.78 (inactive).

As for `C=CC[C@@H](OC(=O)Nc1ccc(SC)cc1)c1ccc(O)c(F)c1`, the z-score in [1] was 1.12; in assay [2], -0.475; in assay [3], -0.889; in assay [4], -2.14; in assay [5] it was -1.75; in [6] it was -2.43. Also, the z-score in assay [7] was 4.4 (inactive); in assay [8], -0.343; in assay [9], -1.04; in assay [10] it was -0.68 (inactive).

As to `O=C(C1N=C(c2ccc(OCCCO)cc2)N(c2ccccc2)O1)N1CCCCC1` (stereo not given), the z-score in [1] is 0.775; in assay [2] it was 0.936; in [3], 0.772; in assay [4] it was 0.301; in assay [5] it was 0.609; in assay [6], 0.223. Besides, the z-score was -0.716 (inactive) in assay [7], -0.779 in [8], -0.313 in assay [9] and 1.07 (inactive) in assay [10].

For the molecule `C=CC[C@@H](OC(=O)Nc1ccc(OC)cc1)c1ccc(O)c(F)c1`, the z-score is -1.78 in assay [1]; 0.379 in [2]; -2.39 in [3]; -2.15 in [4]; -2.51 in [5]; -3.67 in [6]. Besides, the z-score is -1.37 (inactive) in assay [7], 0.122 in assay [8], -1.07 in [9] and -0.747 (inactive) in assay [10].

With `CCCC=C(CCC)[C@@H](NC(=O)c1cccs1)c1ccc(C(=O)OC)cc1`, the z-score is 0.126 in assay [1]; -0.302 in assay [2]; -0.125 in [3]; 0.388 in assay [4]; 0.45 in assay [5]; -0.115 in assay [6]. In addition, the z-score is -0.0911 (inactive) in assay [7], 0.973 in [8], -0.997 in assay [9] and 0.902 (inactive) in assay [10].

For the molecule `COC(=O)[C@]1(CCS(=O)(=O)c2ccccc2)N=C(c2ccc(OCCCO)cc2)O[C@@H]1c1ccccc1N=[N+]=[N-]`, the z-score in assay [1] was -1.49; in assay [2], 1.78; in [3] it was -2.18; in assay [4], -2.8; in [5], -3.33; in assay [6] it was 0.811. In addition, the z-score was -0.294 (inactive) in assay [7], -1.13 in assay [8], 0.546 in [9] and -3.46 (inactive) in assay [10].

Take `CC(C)c1ccc(NN2C(C(O)c3ccc(F)cc3)C=CC3C(=O)N(c4ccccc4)C(=O)C32)cc1` (stereo not given): the z-score in assay [1] was 0.394; in [2], -1.37; in [3], 0.747; in assay [4], -1.12; in [5], -1.46; in [6], -1.18. For the same molecule, the z-score in [7] was -0.382 (inactive); in assay [8], 0.282; in assay [9], -0.958; in [10] it was -0.12 (inactive).

For `CC(=O)NCCCC[C@@H]1NC(=O)[C@@H]2C[C@H](C(=O)NCCCCCN)[C@H](c3ccc(O)cc3)N2C1=O`, the z-score in assay [1] was -0.185; in assay [2], 0.42; in assay [3], -0.512; in [4] it was -0.449; in [5] it was -0.131; in assay [6], 0.651. Further, the z-score was -0.00185 (inactive) in [7], -0.673 in assay [8], 0.774 in assay [9] and -1.42 (inactive) in assay [10].

Consider `NC(=O)NCC#Cc1ccc2c(c1)[C@]1(C(=O)N2)[C@H](C(=O)N2CCN(c3ncccn3)CC2)[C@H]2C(=O)O[C@H](c3ccccc3)[C@H](c3ccccc3)N2[C@@H]1c1ccc(O)cc1`, for which the z-score in assay [1] was 0.348; in assay [2], -0.173; in [3], -0.388; in [4] it was -0.977; in assay [5], 0.18; in [6], -1.99. Further, the z-score in [7] is -1.02 (inactive); in [8], -0.315; in [9], 0.247; in assay [10], -0.292 (inactive).

With `CN(C)CCCCCCNC(=O)[C@@H]1C[C@@H]2C(=O)N3CCC[C@H]3C(=O)N2[C@@H]1c1cccc(OCCO)c1`, the z-score in assay [1] is -0.84; in [2], -0.314; in [3], -0.679; in [4], -0.592; in [5], -0.156; in assay [6] it was -1.06. The z-score in assay [7] is 0.444 (inactive); in [8], 0.605; in assay [9], 0.784; in assay [10], -0.954 (inactive).

For `CS(=O)(=O)CCOC(=O)C1=CC(CCCO)=CC(c2ccc(CN3CCCC3)cc2)N(Cc2sc3ccccc3c2Cl)C=C1C(=O)OCCS(C)(=O)=O` (stereo not given), the z-score is 0.389 in assay [1]; 0.958 in assay [2]; 0.888 in assay [3]; -1.59 in assay [4]; 0.16 in assay [5]; 2.41 in [6]. Further, the z-score is 0.0187 (inactive) in assay [7], -0.544 in assay [8], -0.299 in [9] and 0.328 (inactive) in assay [10].
